# Results as given in paper PMC7862700, “An all-to-all approach to the identification of sequence-specific readers for epigenetic DNA modifications on cytosine”.
# Key:
# Test in all cases: DAPPL (digital affinity profiling via proximity ligation, sequencing); 10 mM Tris-HCl pH 7.5, 50 mM NaCl, 1 mM DTT, 4% glycerol, room temperature, 30 min; GST-TFs on glutathione beads, 16-mer random dsDNA library, 0.1% formaldehyde crosslink after washing; high values mean tight binding
# Settings in all cases: protein: recombinant; tags: N-terminal GST; dsDNA, one strand shown
# [1] = molecular target: T1, ERF (Homo sapiens, UniProt P50548 1-548)
# T1 sequence: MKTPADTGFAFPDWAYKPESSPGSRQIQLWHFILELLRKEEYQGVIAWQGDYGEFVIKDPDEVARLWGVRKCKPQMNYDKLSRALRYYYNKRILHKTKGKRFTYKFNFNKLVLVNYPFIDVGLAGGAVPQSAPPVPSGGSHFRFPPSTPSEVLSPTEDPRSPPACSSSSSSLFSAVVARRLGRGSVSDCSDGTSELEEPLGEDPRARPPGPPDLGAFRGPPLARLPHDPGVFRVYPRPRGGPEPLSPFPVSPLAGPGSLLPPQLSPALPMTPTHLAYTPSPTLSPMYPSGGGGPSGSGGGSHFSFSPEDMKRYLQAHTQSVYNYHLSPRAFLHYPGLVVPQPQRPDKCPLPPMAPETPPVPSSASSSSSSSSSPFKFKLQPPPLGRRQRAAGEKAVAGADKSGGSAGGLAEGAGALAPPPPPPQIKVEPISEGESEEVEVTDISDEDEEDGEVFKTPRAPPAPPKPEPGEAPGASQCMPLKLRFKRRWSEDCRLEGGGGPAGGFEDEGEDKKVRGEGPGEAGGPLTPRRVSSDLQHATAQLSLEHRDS
# Summary of the method: (§1)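 A tag-only sample was pooled with DNA-barcoded human transcription factors that had been expressed in yeast as GST fusions and captured on glutathione beads. The pools were incubated for 30 min at room temperature with 200 nmole of a random double-stranded 16-mer DNA library in Tris/NaCl/DTT/glycerol buffer, then washed, crosslinked with 0.1% formaldehyde, proximity-ligated (BsaI/T4 ligase, 1 h, 37 °C), PCR-amplified and sequenced on an Illumina NextSeq500. Binding signal is each hexamer's read frequency for a factor divided by its frequency for the tag-only sample.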
# [2] = molecular target: T2, ETV3L (Homo sapiens, UniProt Q6ZN32 1-361)
# T2 sequence: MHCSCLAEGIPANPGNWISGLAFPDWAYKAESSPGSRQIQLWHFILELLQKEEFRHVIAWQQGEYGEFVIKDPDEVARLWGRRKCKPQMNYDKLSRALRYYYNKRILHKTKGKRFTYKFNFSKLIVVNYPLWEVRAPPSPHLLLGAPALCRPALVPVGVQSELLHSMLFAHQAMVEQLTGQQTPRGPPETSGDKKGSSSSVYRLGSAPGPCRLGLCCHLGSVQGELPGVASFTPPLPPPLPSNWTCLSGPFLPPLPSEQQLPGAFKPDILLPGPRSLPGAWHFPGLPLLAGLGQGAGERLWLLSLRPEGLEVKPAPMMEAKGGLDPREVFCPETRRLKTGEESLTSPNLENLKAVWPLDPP
# Summary of the method: as §1
# [3] = molecular target: T3, ETS2 (Homo sapiens, UniProt P15036 1-469)
# T3 sequence: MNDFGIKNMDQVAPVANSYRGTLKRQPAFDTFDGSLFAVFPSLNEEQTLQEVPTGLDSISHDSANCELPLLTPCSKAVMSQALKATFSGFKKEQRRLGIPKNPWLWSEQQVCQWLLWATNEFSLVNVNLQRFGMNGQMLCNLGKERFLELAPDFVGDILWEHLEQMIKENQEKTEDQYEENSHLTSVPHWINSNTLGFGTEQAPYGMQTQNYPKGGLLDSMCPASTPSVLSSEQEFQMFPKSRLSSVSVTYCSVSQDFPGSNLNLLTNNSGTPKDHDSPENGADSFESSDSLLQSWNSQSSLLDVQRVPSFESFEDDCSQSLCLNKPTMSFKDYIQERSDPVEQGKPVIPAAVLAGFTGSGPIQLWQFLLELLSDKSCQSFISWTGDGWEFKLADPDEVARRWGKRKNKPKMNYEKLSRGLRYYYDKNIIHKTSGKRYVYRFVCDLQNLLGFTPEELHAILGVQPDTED
# Summary of the method: as §1
# [4] = molecular target: T4, SPDEF (Homo sapiens, UniProt O95238 1-335)
# T4 sequence: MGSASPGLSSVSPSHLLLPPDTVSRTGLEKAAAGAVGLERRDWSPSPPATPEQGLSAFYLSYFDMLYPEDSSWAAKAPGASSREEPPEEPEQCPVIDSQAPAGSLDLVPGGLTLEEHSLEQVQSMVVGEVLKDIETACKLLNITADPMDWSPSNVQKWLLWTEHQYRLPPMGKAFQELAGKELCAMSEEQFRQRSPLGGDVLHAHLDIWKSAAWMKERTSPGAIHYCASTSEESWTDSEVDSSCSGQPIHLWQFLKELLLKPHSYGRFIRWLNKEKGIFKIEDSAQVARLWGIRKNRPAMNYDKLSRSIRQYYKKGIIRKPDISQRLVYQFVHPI
# Summary of the method: as §1
# [5] = molecular target: T5, ETV7 (Homo sapiens, UniProt Q9Y603 1-341)
# T5 sequence: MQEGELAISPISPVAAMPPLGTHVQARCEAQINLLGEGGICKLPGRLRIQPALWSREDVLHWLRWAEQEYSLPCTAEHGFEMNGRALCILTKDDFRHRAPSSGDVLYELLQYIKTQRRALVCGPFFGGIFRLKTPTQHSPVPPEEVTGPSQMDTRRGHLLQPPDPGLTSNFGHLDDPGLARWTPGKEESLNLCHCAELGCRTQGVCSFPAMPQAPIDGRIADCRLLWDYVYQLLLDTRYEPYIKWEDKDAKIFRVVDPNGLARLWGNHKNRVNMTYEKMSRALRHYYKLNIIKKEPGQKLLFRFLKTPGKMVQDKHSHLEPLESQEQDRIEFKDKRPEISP
# Summary of the method: as §1
# [6] = molecular target: T6, ELF5 (Homo sapiens, UniProt Q9UKW6-2 1-255)
# T6 sequence: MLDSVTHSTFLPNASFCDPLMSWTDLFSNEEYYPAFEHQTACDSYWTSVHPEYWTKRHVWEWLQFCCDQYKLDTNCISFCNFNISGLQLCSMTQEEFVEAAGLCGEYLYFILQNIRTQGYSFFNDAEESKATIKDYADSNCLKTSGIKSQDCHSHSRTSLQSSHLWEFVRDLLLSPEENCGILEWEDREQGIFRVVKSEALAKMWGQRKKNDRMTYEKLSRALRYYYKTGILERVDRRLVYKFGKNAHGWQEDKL
# Summary of the method: as §1
# [7] = molecular target: T7, ETV3 (Homo sapiens, UniProt P41162-2 1-143)
# T7 sequence: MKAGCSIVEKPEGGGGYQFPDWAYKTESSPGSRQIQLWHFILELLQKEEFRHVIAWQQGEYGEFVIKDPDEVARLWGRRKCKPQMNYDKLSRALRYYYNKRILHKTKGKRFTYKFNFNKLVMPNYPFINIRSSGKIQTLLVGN
# Summary of the method: as §1
# [8] = molecular target: ETV6 (Homo sapiens, UniProt P41212 1-452)
# Summary of the method: as §1
# Chain of ETV6 (P41212 whole entry): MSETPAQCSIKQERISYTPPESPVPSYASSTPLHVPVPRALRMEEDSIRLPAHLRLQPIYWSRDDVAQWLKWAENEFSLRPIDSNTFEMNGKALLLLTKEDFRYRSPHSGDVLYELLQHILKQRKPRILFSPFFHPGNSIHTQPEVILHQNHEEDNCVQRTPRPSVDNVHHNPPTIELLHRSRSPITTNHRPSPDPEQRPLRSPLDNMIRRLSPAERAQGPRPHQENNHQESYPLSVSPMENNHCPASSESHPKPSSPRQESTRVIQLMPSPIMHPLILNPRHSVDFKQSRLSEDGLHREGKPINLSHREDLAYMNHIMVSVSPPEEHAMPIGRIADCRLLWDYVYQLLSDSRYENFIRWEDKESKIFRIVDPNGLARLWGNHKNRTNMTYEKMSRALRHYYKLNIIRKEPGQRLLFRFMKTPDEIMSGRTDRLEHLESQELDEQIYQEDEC
Sequence,binding signal [1],binding signal [2],binding signal [3],binding signal [4],binding signal [5],binding signal [6],binding signal [7],binding signal [8]
ATTAAT,"1.25 fold enrichment (6-mer frequency, TF over GST control)","1.18 fold enrichment (6-mer frequency, TF over GST control)","1.27 fold enrichment (6-mer frequency, TF over GST control)","1.23 fold enrichment (6-mer frequency, TF over GST control)","1.21 fold enrichment (6-mer frequency, TF over GST control)","1.18 fold enrichment (6-mer frequency, TF over GST control)","1.25 fold enrichment (6-mer frequency, TF over GST control)","1.3 fold enrichment (6-mer frequency, TF over GST control)"
GCTTCC,"3.06 fold enrichment (6-mer frequency, TF over GST control)","3.36 fold enrichment (6-mer frequency, TF over GST control)","3.56 fold enrichment (6-mer frequency, TF over GST control)","3.67 fold enrichment (6-mer frequency, TF over GST control)","3.14 fold enrichment (6-mer frequency, TF over GST control)","4.78 fold enrichment (6-mer frequency, TF over GST control)","3.8 fold enrichment (6-mer frequency, TF over GST control)","4.28 fold enrichment (6-mer frequency, TF over GST control)"
ATTGAT,"1.34 fold enrichment (6-mer frequency, TF over GST control)","1.31 fold enrichment (6-mer frequency, TF over GST control)","1.29 fold enrichment (6-mer frequency, TF over GST control)","1.32 fold enrichment (6-mer frequency, TF over GST control)","1.23 fold enrichment (6-mer frequency, TF over GST control)","1.27 fold enrichment (6-mer frequency, TF over GST control)","1.33 fold enrichment (6-mer frequency, TF over GST control)","1.24 fold enrichment (6-mer frequency, TF over GST control)"
ATCCTA,"1.34 fold enrichment (6-mer frequency, TF over GST control)","1.32 fold enrichment (6-mer frequency, TF over GST control)","1.43 fold enrichment (6-mer frequency, TF over GST control)","1.72 fold enrichment (6-mer frequency, TF over GST control)","1.37 fold enrichment (6-mer frequency, TF over GST control)","1.45 fold enrichment (6-mer frequency, TF over GST control)","1.33 fold enrichment (6-mer frequency, TF over GST control)","1.34 fold enrichment (6-mer frequency, TF over GST control)"
CCCGAA,"1.48 fold enrichment (6-mer frequency, TF over GST control)","1.35 fold enrichment (6-mer frequency, TF over GST control)","1.37 fold enrichment (6-mer frequency, TF over GST control)","1.31 fold enrichment (6-mer frequency, TF over GST control)","1.26 fold enrichment (6-mer frequency, TF over GST control)","1.32 fold enrichment (6-mer frequency, TF over GST control)","1.33 fold enrichment (6-mer frequency, TF over GST control)","1.36 fold enrichment (6-mer frequency, TF over GST control)"
TCTTAA,"1.19 fold enrichment (6-mer frequency, TF over GST control)","1.37 fold enrichment (6-mer frequency, TF over GST control)","1.22 fold enrichment (6-mer frequency, TF over GST control)","1.28 fold enrichment (6-mer frequency, TF over GST control)","1.27 fold enrichment (6-mer frequency, TF over GST control)","1.2 fold enrichment (6-mer frequency, TF over GST control)","1.23 fold enrichment (6-mer frequency, TF over GST control)","1.26 fold enrichment (6-mer frequency, TF over GST control)"
CGATCT,"1.17 fold enrichment (6-mer frequency, TF over GST control)","1.32 fold enrichment (6-mer frequency, TF over GST control)","1.32 fold enrichment (6-mer frequency, TF over GST control)","1.25 fold enrichment (6-mer frequency, TF over GST control)","1.42 fold enrichment (6-mer frequency, TF over GST control)","1.27 fold enrichment (6-mer frequency, TF over GST control)","1.24 fold enrichment (6-mer frequency, TF over GST control)","1.2 fold enrichment (6-mer frequency, TF over GST control)"
GCTCGC,"1.36 fold enrichment (6-mer frequency, TF over GST control)","1.35 fold enrichment (6-mer frequency, TF over GST control)","1.45 fold enrichment (6-mer frequency, TF over GST control)","1.29 fold enrichment (6-mer frequency, TF over GST control)","1.21 fold enrichment (6-mer frequency, TF over GST control)","1.31 fold enrichment (6-mer frequency, TF over GST control)","1.35 fold enrichment (6-mer frequency, TF over GST control)","1.35 fold enrichment (6-mer frequency, TF over GST control)"
CGCGCT,"1.44 fold enrichment (6-mer frequency, TF over GST control)","1.18 fold enrichment (6-mer frequency, TF over GST control)","1.25 fold enrichment (6-mer frequency, TF over GST control)","1.14 fold enrichment (6-mer frequency, TF over GST control)","1.14 fold enrichment (6-mer frequency, TF over GST control)","1.11 fold enrichment (6-mer frequency, TF over GST control)","1.17 fold enrichment (6-mer frequency, TF over GST control)","1.15 fold enrichment (6-mer frequency, TF over GST control)"
